In ChEMBL document CHEMBL4513216, “Probing the Open Global Health Chemical Diversity Library for Multistage-Active Starting Points for Next-Generation Antimalarials” (ACS Infect Dis, 2020):
In all, about 69,000 compounds went through this assay and about 8,600 (12%) showed an effect of 50% or more. The sample holds strong results, similar compounds and a random draw of the others, so the mix is not that of the screen.

system: Plasmodium berghei; assay: Screen against P. berghei liver stage (PbLuc), transformed with Luciferase, at 10uM; format: functional, HepG2; settings: tested at 10 uM

| SMILES | INHIBITION |
| --- | --- |
| CCCn1c(NC(=O)CNC(=O)OCC)nc2ccccc21 | -3.74% |
| Cc1ccc(CNC(=O)CN(C)CC2CCN(CCO)CC2)s1 | 53.8% |
| CC1CCN(C(=O)[C@@H]2C[C@@H]3CCN(Cc4nccs4)C[C@H]3O2)CC1 | 53.9% |
| O=C(CCc1c(F)cccc1F)NS(=O)(=O)c1ccc2c(c1)OCCO2 | 0.914% |
| O=C(NCc1ccccc1F)Nc1ccn(CCN2CCOCC2)n1 | 50.1% |
| c1ccc2sc(N3CCCN(c4ncnc5c4CCNC5)CC3)nc2c1 | 74.5% |
| COCC(=O)N1CCC2(C1)c1ccccc1S(=O)(=O)N2C (configuration not stated) | 65.3% |
| Fc1ccc(CN2CCCCC2Cn2cncn2)c2ncccc12 (configuration not stated) | 21.6% |
| CCS(=O)(=O)N1C[C@@H](O)[C@H](Oc2cccc(F)c2)C1 | -18.8% |
| CC(C)N1CCC(c2nccnc2Nc2cnccn2)CC1 | 23.9% |
| Cn1ccc2cc(CC3COCCN(C(=O)c4cccnc4)C3)ccc21 (configuration not stated) | 29.61% |
| Cc1ccc2c(c1)CCC21CCN(C(=O)CN(C)C)CC1 | 38.5% |
| CCNC(=O)c1cnc(Cc2ccc(F)cc2)s1 | 17.4% |
| CCOC(C)C(=O)N(C)C1CCN(c2ccc(OC)cc2)CC1 (configuration not stated) | 33.4% |
| CN(Cc1nc(C2CC2)no1)C(=O)CN1CC(c2ccccc2)CC1=O (configuration not stated) | 3.96% |
| Cn1cnnc1C1CCN(C(=O)CCOc2ccc(Cl)cc2)CC1 | 11.9% |

| SMILES | INHIBITION |
| --- | --- |
| Cn1cc(-c2nc(C3CCN(CC4CC4)CC3)cc3c2ncn3C)cn1 | 61.5% |
| COc1ncccc1NC(=O)N1CCCC(CNC(=O)OC(C)(C)C)C1 (configuration not stated) | 57.7% |
| CN1CCC(Oc2ccc(-n3ccnc3-c3nccn3C)cc2)CC1 | 13% |
| Cc1cc(N)cc(C2CN(Cc3cc[nH]n3)CCO2)n1 (configuration not stated) | 0.301% |
| CNC(=O)N1CCC2(CC1)CN(C(C)C)Cc1cc(F)ccc12 | 42.3% |
| CC(C)CCn1cc(C(C(=O)O)N2CCC(N3CCSCC3)CC2)cn1 (configuration not stated) | 3.06% |
| O=C(CCc1ccccn1)N1CCCN(C(=O)CC2CCCC2)CC1 | 21.5% |
| COc1ccc(CN2CCc3ncnc(C4CCOC4)c3CC2)cc1 (configuration not stated) | 24.6% |
| Cc1nccc(C(=O)N2CCOC(c3nc(C(C)C)n[nH]3)C2)n1 (configuration not stated) | -65.3% |
| CNc1cc(C2CCCN2S(=O)(=O)c2cccc(F)c2)ccn1 (configuration not stated) | 2.71% |
| Cn1ccnc1CN1CCCC1CCc1ccccc1 (configuration not stated) | -67.9% |
| COc1ccc2c3c1CN(S(C)(=O)=O)CC3=CC(C)(C)CO2 | 29.8% |
| CCS(=O)(=O)c1ccc(N2CCC(NC(=O)CC3CCCC3)CC2)cc1 | 60.1% |
| CCN1CC(O)CN(C(=O)c2cccc(C(F)(F)F)c2)CC1=O (configuration not stated) | 5.58% |
| C1CC(CN2CCc3c(nnn3CC3CC3)C2COCC2CC2)C1 (configuration not stated) | 43.3% |
| COc1c(C(=O)NC(C)CC(=O)c2cccs2)c(C)nn1C (configuration not stated) | 36.7% |
